# Experimental data published in PubChem BioAssay (EPA / NIEHS).
# Values joined by “and” are separate entries in the source; they are usually repeats but may differ in a detail not shown here. Equal values may be shown once. Records with an inconclusive call do not appear. Where a structure was tested more than once in an assay, its records may differ in their call. Active and inactive are the calls of the source. How the source made its calls, unless noted: active means hit-call score of the fitted dose curve at least 0.9, where 1 is the maximum; inactive means score below 0.9.
# Legend:
# [1] = CCTE_Shafer_MEA_acute_burst_percentage_std: CCTE's Neural Acute Assay for Standard Deviation of Burst Percentage, Shafer Lab (AID 2284018);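 further: fitted in the negative direction so actives lower burst percentage SD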
# Outline: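 Rat primary cortical neurons on 48-well MEAs, DIV 13 or 15, 37 C. 40-min baseline then 40-min recording with compound (0.03-40 uM); well-level SD of per-electrode burst spike percentage, expressed as percent change from baseline.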
# [2] = CCTE_Shafer_MEA_acute_per_network_burst_spike_number_mean: CCTE's Neural Acute Assay for Average Number of Spikes in a Network Burst, Shafer Lab (AID 2284019);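 on AC50: curve fitted for loss of signal so actives reduce spikes per network burst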
# Outline: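 Rat primary cortical neurons on 48-well MEA at DIV 13 or 15, 37 C; compounds 0.03-40 uM, at least three wells each. 40-min baseline then 40-min exposure recording; percent change in mean spikes per network burst.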
# [3] = CCTE_Shafer_MEA_acute_per_network_burst_spike_number_std: CCTE's Neural Acute Assay for Standard Deviation of Number of Spikes in a Network Burst, Shafer Lab (AID 2284020);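 further: fitted for decrease in spike-number SD versus DMSO so actives lower it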
# Outline: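 Rat primary cortical neurons on 48-well MEA (16 electrodes/well), treated DIV 13 or 15 at 0.03-40 uM, ≥3 wells per compound. 40 min recordings at 37 C before and after dosing; value is percent change in network-burst spike-number SD, negative direction vs DMSO.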
# [4] = CCTE_Shafer_MEA_acute_per_network_burst_electrodes_number_mean: CCTE's Neural Acute Assay for Mean Number of Electrodes in a Network Burst, Shafer Lab (AID 2284021);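 further: curves fitted for decreases only so hits reduce electrodes per burst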
# Outline: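 Primary rat cortical networks, mwMEA, 37 C. 20 min stabilization, 40 min baseline, compound 0.03-40 uM, 40 min re-record. Wells need >=10 active electrodes; percent change per well, negative fitting direction.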
# [5] = CCTE_Shafer_MEA_acute_network_burst_percentage: CCTE's Neural Acute Assay for Percentage of Network Bursts, Shafer Lab (AID 2284022);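 further: curves fitted for loss so actives lower network burst percentage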
# Outline: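 Readout is the fraction of spikes falling in network bursts, expressed as per-well percent change from a 40-min pre-exposure baseline. Primary rat cortical neurons on MEA were exposed to 0.03-40 uM compound on DIV 13 or 15 and recorded for 40 min at 37 C.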
# [6] = CCTE_Shafer_MEA_acute_cross_correlation_area: CCTE's Neural Acute Assay for Area of Cross Correlation, Shafer Lab (AID 2284024);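 further: area under pooled inter-electrode spike cross-correlation near zero lag as percent change from own baseline; curves fitted for loss of cross-correlation area so actives lower synchrony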
# Outline: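 Plates equilibrated 20 min at 37 C, then 40 min baseline was recorded, compound was added (0.03-40 uM), and a further 40 min was recorded. Wells needed ≥10 active electrodes (≥5 spikes/min) on exposure day.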
# [7] = CCTE_Shafer_MEA_acute_cross_correlation_HWHM: CCTE's Neural Acute Assay for Cross Correlation at Half Width at Half Maximum, Shafer Lab (AID 2284026);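 further: percent change per well from pre-dose baseline in spike cross-correlogram half width; hits are a decrease in cross-correlogram half width relative to DMSO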;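 on outcome: spontaneous network firing of rat primary cortical neurons on multiwell microelectrode arrays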
# Outline: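 Rat cortical neuron cultures on microelectrode arrays were equilibrated 20 min at 37 C, recorded 40 min at baseline, then 40 min after compound addition (0.03-40 uM, ≥3 wells). Spikes were detected at 8x rms noise after 300-5000 Hz band-pass filtering.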
# [8] = CCTE_Shafer_MEA_dev_firing_rate_mean: CCTE's Neural Network Formation Assay for Mean Firing Rate, Shafer Lab (AID 2284031);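 on AC50: curve fitted for loss of firing so AC50 reflects decreased mean firing rate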
# Outline: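 Primary rat cortical neurons on 48-well MEA plates, exposed from plating day 0 with dosing renewed on DIV 5 and 9. Mean well firing rate over active electrodes, recorded days 5, 7, 9, 12, summarised as trapezoidal AUC.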
# [9] = CCTE_Shafer_MEA_dev_per_burst_spike_percent: CCTE's Neural Network Formation Assay for Percent of Spikes in a Burst, Shafer Lab (AID 2284032);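 on AC50: fitted as a decrease in burst spike percentage below DMSO baseline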
# Outline: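 Rat primary cortical neurons on 16-electrode MEA wells, dosed from plating day 0 for 12 days with renewal on DIV 5 and 9; spikes-in-bursts percentage averaged over bursting electrodes, collapsed as AUC across days 5, 7, 9, 12; loss direction versus DMSO.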
# [10] = CCTE_Deisenroth_AIME_384WELL_CTox_Active: Cytotoxicity Assessment (CTOX) in CCTE's 384-well Estrogen Receptor Transactivation Assay with AIME metabolic competence (metabolism positive), Deisenroth Lab (AID 2284037; active means hit-call score of the fitted dose curve at least 0.9, where 1 is the maximum;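 further: chemicals first conditioned 2 h by alginate-bound induced rat liver S9 before cells; activity means signal loss indicating cell death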)
# Outline: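 Chemicals pre-incubated 2 hours with alginate-immobilised phenobarbital/beta-naphthoflavone-induced male Sprague Dawley rat liver S9, then conditioned medium applied 24 hour to VM7Luc4E2 cells. Viability by fluorogenic protease substrate; 10-point series 0.002 - 200 uM.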
# [11] = CCTE_Deisenroth_AIME_384WELL_CTox_Inactive: Cytotoxicity Assessment (CTOX) in CCTE's 384-well Estrogen Receptor Transactivation Assay without AIME metabolic competence (metabolism negative), Deisenroth Lab (AID 2284039; active means hit-call score of the fitted dose curve at least 0.9, where 1 is the maximum;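 further: cell viability via live-cell protease substrate cleaved to fluorescent probe; cells exposed 24 h to medium preincubated 2 h with alginate-water beads without S9; loss of fluorescence signal means loss of viability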)
# Outline: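 Metabolism-negative arm: chemicals (10-point, 0.002 - 200 uM) preincubated 2 h with alginate-water lids, medium moved onto VM7Luc4E2 cells for 24 h. Fluorescent live-cell protease readout; bidirectional curve fit.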
# [12] = CCTE_Shafer_MEA_dev_burst_rate: CCTE's Neural Network Formation Assay for Burst Rate, Shafer Lab (AID 2284042);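 on AC50: potency for loss of burst rate below DMSO control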
# Outline: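 Cells plated, treated day 0; recorded DIV 5, 7, 9, 12; fed and re-treated DIV 5, 9. Endpoint: bursts per recording time, active-electrode well mean, trapezoidal AUC, fitted in decreasing direction against DMSO baseline.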
# [13] = CCTE_Shafer_MEA_dev_bursting_electrodes_number: CCTE's Neural Network Formation Assay for Number of Bursting Electrodes, Shafer Lab (AID 2284043; active means hit-call score of the fitted dose curve at least 0.9, where 1 is the maximum;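 on AC50: potency is for loss of bursting electrodes relative to DMSO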)
# Outline: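 Primary rat cortical neurons plated on 16-electrode MEA wells, exposed from day 0 with compound renewed at DIV 5 and 9. Electrodes bursting ≥1 burst per 2 min counted on days 5, 7, 9 and 12; trapezoidal AUC across days, fitted for loss versus DMSO.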
# [14] = CCTE_Shafer_MEA_dev_per_burst_interspike_interval: CCTE's Neural Network Formation Assay for Burst Interspike Interval, Shafer Lab (AID 2284044);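 further: mean spike spacing inside bursts as AUC over recordings on days 5 7 9 12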;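 on AC50: potency for a decrease of within-burst interspike interval below DMSO level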
# Outline: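 Neurons from rat cortex plated onto PEI-coated MEA wells with laminin […] at 1.5 x 10^5 cells/well, then treated from day 0. Media and compound fully replaced on DIV 5 and 9. Extracellular spontaneous firing recorded four times; interspike interval per burst summarised as AUC.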
# [15] = CCTE_Shafer_MEA_dev_burst_duration_mean: CCTE's Neural Network Formation Assay for Mean Burst Duration, Shafer Lab (AID 2284045);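 on AC50: curve fitted for loss meaning shorter burst duration than DMSO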
# Outline: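 Primary rat cortical neurons on 48-well 16-electrode MEA plates, exposed from day 0 with renewal at DIV 5 and 9; spontaneous activity recorded on days 5, 7, 9, 12. Well-mean burst duration across bursting electrodes, collapsed as trapezoidal AUC; DMSO baseline.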
# [16] = CCTE_Shafer_MEA_dev_interburst_interval_mean: CCTE's Neural Network Formation Assay for Mean Interburst Interval, Shafer Lab (AID 2284046);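 further: well-mean interburst interval of bursting electrodes as AUC over four recording days; curve fitted for decrease in interburst interval relative to DMSO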
# Outline: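 Developing rat cortical networks on 48-well MEAs receive compound from the day of plating. Burst intervals from each active electrode are averaged per well, and AUC over the recording days is fitted in the negative direction against DMSO.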
# [17] = target: Estrogen receptor (Homo sapiens) (UniProt P03372); assay: CCTE_Deisenroth_AIME_384WELL_LUC_Active: CCTE's 384-well Estrogen Receptor Transactivation Assay with AIME metabolic competence (ERTA luciferase; metabolism positive), Deisenroth Lab (AID 2284030; active means hit-call score of the fitted dose curve at least 0.9, where 1 is the maximum)
# Estrogen receptor (Homo sapiens), sequence (P03372 whole entry, looked up): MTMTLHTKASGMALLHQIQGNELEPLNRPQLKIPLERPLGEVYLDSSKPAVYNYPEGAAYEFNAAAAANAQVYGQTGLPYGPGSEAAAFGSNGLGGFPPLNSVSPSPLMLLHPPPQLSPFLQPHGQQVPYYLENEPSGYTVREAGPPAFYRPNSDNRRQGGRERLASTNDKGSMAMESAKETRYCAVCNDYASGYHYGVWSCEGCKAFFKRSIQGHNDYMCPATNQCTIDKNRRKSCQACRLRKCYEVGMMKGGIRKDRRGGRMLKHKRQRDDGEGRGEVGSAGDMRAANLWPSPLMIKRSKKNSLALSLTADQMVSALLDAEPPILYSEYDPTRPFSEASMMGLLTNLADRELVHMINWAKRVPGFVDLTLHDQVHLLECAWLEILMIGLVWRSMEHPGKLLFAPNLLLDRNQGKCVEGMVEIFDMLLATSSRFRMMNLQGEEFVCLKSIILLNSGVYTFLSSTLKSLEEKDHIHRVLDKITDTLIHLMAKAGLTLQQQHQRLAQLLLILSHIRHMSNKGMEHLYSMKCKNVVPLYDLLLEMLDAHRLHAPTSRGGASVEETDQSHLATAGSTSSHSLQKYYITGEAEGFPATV
# Outline: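 AIME metabolism-positive mode: chemicals 0.002 - 200 uM, 2 h with alginate-bound PB/BNF-induced rat S9 → medium to VM7Luc4E2 ERTA, 24 h → luciferase. Positive fit vs 17beta-estradiol; n=4 typical.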
# [18] = CCTE_Shafer_MEA_dev_active_electrodes_number: CCTE's Neural Network Formation Assay for Number of Active Electrodes, Shafer Lab (AID 2284040; active means hit-call score of the fitted dose curve at least 0.9, where 1 is the maximum;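 on AC50: potency for loss of active electrodes versus DMSO so lower counts are hits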)
# Outline: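 Primary rat cortical neurons on 16-electrode MEA wells, exposed from day 0 through day 12 with compound renewed at DIV 5 and 9 feeds. Active electrodes (mean firing ≥5 spikes/min) counted at DIV 5, 7, 9, 12; trapezoidal AUC across days, loss-of-signal versus DMSO.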
# [19] = target: Estrogen receptor (Homo sapiens) (UniProt P03372); assay: CCTE_Deisenroth_AIME_384WELL_LUC_Shift: CCTE's 384-well Estrogen Receptor Transactivation Assay with AIME metabolic competence data shift (ERTA luciferase; difference in metabolism positive and negative), Deisenroth Lab (AID 2284041);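 further: shift is response with S9 minus without S9 so positive means metabolism raised ER signal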
# Outline: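 Chemicals (0.002–200 uM, 10 points) pre-incubated 2 h with alginate-encapsulated induced male Sprague Dawley rat liver S9 or S9-free, then medium applied 24 h to VM7Luc4E2 cells; luciferase. Endpoint is per-concentration difference, S9-positive minus negative.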
smiles,measurement,setting,value
CN(C)NC(=O)CCC(=O)O,outcome,[1],inactive
same,outcome,[2],inactive
same,outcome,[3],inactive
same,outcome,[4],inactive
same,outcome,[5],inactive
same,outcome,[6],inactive
same,outcome,[7],inactive
CC1=NNC(=O)N(/N=C/c2cccnc2)C1,outcome,[1],inactive
same,outcome,[2],inactive
same,outcome,[3],inactive
same,outcome,[4],inactive
same,outcome,[5],inactive
same,outcome,[6],inactive
same,outcome,[7],inactive
same,outcome,[8],inactive
same,outcome,[9],inactive
same,outcome,[10],inactive
same,outcome,[11],inactive
same,outcome,[12],inactive
same,outcome,[13],inactive
same,outcome,[14],inactive
same,AC50,[15],24800 nM (active)
same,outcome,[16],inactive
O=[N+]([O-])c1cc(C(F)(F)F)c(Cl)c([N+](=O)[O-])c1Nc1ncc(C(F)(F)F)cc1Cl,outcome,[1],inactive
same,AC50,[2],321 nM (active)
same,AC50,[3],465 nM (active)
same,AC50,[4],481 nM (active)
same,AC50,[5],1130 nM (active)
same,AC50,[6],263 nM (active)
same,AC50,[7],5300 nM (active)
same,outcome,[17],inactive
same,AC50,[8],786 nM (active)
same,AC50,[9],669 nM (active)
same,AC50,[10],100000 nM (active)
same,AC50,[11],142000 nM (active)
same,AC50,[18],0.905 µM (active)
same,outcome,[19],inactive
same,AC50,[12],390 nM (active)
same,AC50,[13],374 nM (active)
same,AC50,[14],783 nM (active)
same,AC50,[15],549 nM (active)
same,AC50,[16],885 nM (active)
CCCOCC(=Nc1ccc(Cl)cc1C(F)(F)F)n1ccnc1,outcome,[1],inactive
same,AC50,[2],943 nM (active)
same,AC50,[3],4420 nM (active)
same,outcome,[4],inactive
same,outcome,[5],inactive
same,AC50,[6],440 nM (active)
same,AC50,[7],1600 nM (active)
CCOP(=O)(OCC)Oc1cc(C)nc(C(C)C)n1,outcome,[8],inactive
same,outcome,[9],inactive
same,outcome,[18],inactive
same,outcome,[12],inactive
same,outcome,[13],inactive
same,outcome,[14],inactive
same,outcome,[15],inactive
same,outcome,[16],inactive
CSc1nc(NC(C)C)nc(NC(C)C)n1,outcome,[11],inactive
same,outcome,[19],inactive
S=C1NCCN1,outcome,[8],inactive
same,outcome,[9],inactive
same,AC50,[18],3.82 µM (active)
same,outcome,[12],inactive
same,outcome,[13],inactive
same,outcome,[14],inactive
same,outcome,[15],inactive
same,outcome,[16],inactive
CC(C1CC1)C(O)(Cn1cncn1)c1ccc(Cl)cc1 (centres undefined),outcome,[11],inactive
CC1(C(=O)Nc2ccc(O)c(Cl)c2Cl)CCCCC1,outcome,[10],inactive
same,outcome,[11],inactive
N#CSCSC#N,outcome,[1],inactive
same,outcome,[2],inactive
same,outcome,[3],inactive
same,outcome,[4],inactive
same,AC50,[5],30500 nM (active)
same,outcome,[6],inactive
same,outcome,[7],inactive
same,outcome,[10],inactive
same,outcome,[11],inactive
Nc1nc(N)nc(NC2CC2)n1,outcome,[10],inactive
same,outcome,[11],inactive
CCCSP(=O)(OCC)Oc1ccc(Br)cc1Cl (centres undefined),outcome,[8],inactive
same,outcome,[9],inactive
same,outcome,[10],inactive
same,outcome,[11],inactive
same,outcome,[18],inactive
same,outcome,[12],inactive
same,outcome,[13],inactive
same,outcome,[14],inactive
same,outcome,[15],inactive
same,outcome,[16],inactive
O=C(O)c1cc(Oc2ccc(C(F)(F)F)cc2Cl)ccc1[N+](=O)[O-],outcome,[1],inactive
same,outcome,[2],inactive
same,outcome,[3],inactive
same,outcome,[4],inactive
same,outcome,[5],inactive
same,outcome,[6],inactive
same,outcome,[7],inactive
same,outcome,[10],inactive
same,outcome,[11],inactive
CCOP(=S)(OCC)Oc1cc(C)nc(C(C)C)n1,AC50,[8],50000 nM (active)
same,outcome,[8],inactive
same,AC50,[9],50000 nM (active)
same,outcome,[9],inactive
same,AC50,[18],75.9 µM (active)
same,outcome,[12],inactive
same,AC50,[13],60200 nM (active)
same,outcome,[14],inactive
same,outcome,[15],inactive
same,outcome,[16],inactive
CCCCSP(=O)(SCCCC)SCCCC,AC50,[8],66.3 µM (active) and 11.5 µM (active)
same,AC50,[9],31.1 µM (active) and 49.9 µM (active)
same,AC50,[18],34.3 µM (active) and 15.2 µM (active)
same,AC50,[12],71400 nM (active)
same,outcome,[12],inactive
same,AC50,[13],32 µM (active) and 15.8 µM (active)
same,AC50,[14],50 µM (active) and 18.8 µM (active)
same,outcome,[15],inactive
same,AC50,[16],63.3 µM (active) and 49.9 µM (active)
